Here are results for 31 compounds from PubChem BioAssay (Tox21).

Inconclusive results are not listed. Values without a mark were called inactive. Calls come from the whole dose curve; as a rule, active = well fitted curve in the direction sought with a large enough effect in the repeat runs; inconclusive = weak or mixed curves; inactive = no such curve, though single readings can be large; an effect the other way counts as inactive or inconclusive.
% is set by controls: 0 for no effect and ±100 for the full control effect.

One assay can be described thus: qHTS assay to identify small molecule antagonists of the retinoic acid receptor (RAR) signaling pathway (AID 1159552; note: nearly all actives have a fitted effect of over 50% in size). As to conditions: C3RL4 RARE luciferase reporter, retinol-stimulated, 6 h; series mostly up to 92.4 µM; activity, negative = inhibition: at the top concentration. The gist of the method:
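Overnight-plated C3RL4 reporter cells get compound, then retinol to 1 uM final; plates sit 6 hr at 37 C, 5% CO2. A luciferase reagent is added and light output recorded after 30 min at room temperature.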
Background: qHTS replaces the single test concentration by a dilution series.
With `CC(Oc1c(Cl)cccc1Cl)C1=NCCN1` (stereo unspecified), the “activity, negative = inhibition” value is -73.4% [at 42.5 µM]. The same measure, in the same setting: in the case of `CC(=O)Nc1ccc(C)c(Cl)c1` it was -14.4%; in that of `CCN(CC)CC1CCCCN1CC(=O)N1c2ccccc2C(=O)Nc2cccnc21` (stereo unspecified), 60.1% [at 42.5 µM]; in that of `OCCN1CCN(CCO)CC1`, 48%. Consider `CC(C)C(=O)OCC(C)(C)C(O)C(C)C` (stereo unspecified), for which the “activity, negative = inhibition” value is -1.54%. Regarding `CN(CC1(C)CCCO1)S(=O)(=O)c1ccc(Cl)c(S(N)(=O)=O)c1` (stereo unspecified), the “activity, negative = inhibition” value was 3.15% [at 42.5 µM]. The same measure, in the same setting: in the case of `O=C(O)c1cccc(Cl)c1Cl` it was 9.6%; in that of `OC[C@H]1O[C@@H](O[C@H]2[C@H](O)[C@@H](O)[C@H](O)O[C@@H]2CO)[C@H](O)[C@@H](O)[C@H]1O`, 17%.

As to `COC(C)CCO` (stereo unspecified), the “activity, negative = inhibition” value was 5.81%.

Turning to `CC(C)c1ccccc1`, the “activity, negative = inhibition” value is 236%. Still for that read-out and setting: as for `CCCc1c2oc(C(=O)O)cc(=O)c2cc2c(=O)cc(C(=O)O)n(CC)c12`, the figure is 28.8% [at 42.5 µM]; as for `O=C1C=CC(=O)O1`, -0.801%. Same read-out and setting: in the case of `Oc1ccccc1F` it was -7.13%; in that of `CC(C)CCCCCCc1ccc(OCCOCCO)cc1`, 9.91%. Regarding `CCC(=O)Nc1ccc(O)cc1`, the “activity, negative = inhibition” value is 4.43% [at 42.5 µM]. On the same count and under the same terms, in the case of `C/C(=N\O)[C@@H](C)NCC(C)(C)CN[C@H](C)/C(C)=N/O` it was 2.51% [at 42.5 µM]. Still for that read-out and setting: as for `OCc1c2ccccc2cc2ccccc12`, the figure is 52.4%; as for `O=C1Nc2ccc([N+](=O)[O-])cc2C1=O`, -4.76%; as for `O=S(=O)(O)C(F)(F)F`, 1.77%.

`OCc1ccccc1O`: the “activity, negative = inhibition” value was -0.243% [at 42.5 µM]. Same read-out and setting: in the case of `c1ccc(CN(CC2=NCCN2)c2ccccc2)cc1` it was -4.37% [at 42.5 µM]; in that of `Cc1ncc(CO)c(CN)c1O`, 15% [at 42.5 µM]; in that of `COC(=O)C(C)O` (stereo unspecified), 4.19%.

Regarding `Cn1cnc2c(F)c(Nc3ccc(Br)cc3Cl)c(C(=O)NOCCO)cc21`, the “activity, negative = inhibition” value is 53.3% [at 42.5 µM]. Consider `Cc1cn([C@@H]2O[C@H](CO)[C@@H](O)[C@@H]2F)c(=O)[nH]c1=O`, for which the “activity, negative = inhibition” value was -6.51% [at 42.5 µM]. On the same count and under the same terms, in the case of `C=C(C)C(=O)OCCOP(=O)(O)O` it was -8.97%.

Regarding `CC1CN(c2ccccc2)NC1=O` (stereo unspecified), the “activity, negative = inhibition” value was 37.5%. Still for that read-out and setting: as for `CCOc1ccc(NC(N)=O)cc1`, the figure is 20%. The same measure, in the same setting: in the case of `CCCCNCCCC` it was 43.5%; in that of `FC(F)(F)c1ccccc1`, -10.5%; in that of `Nc1cccc(S(=O)(=O)O)c1`, -1.89%.

The next assay can be described thus: qHTS assay to identify small molecule agonists of the retinoic acid receptor (RAR) signaling pathway (AID 1159553). The following applies: C3RL4 RARE luciferase reporter, agonist, 6 h; series mostly up to 73.3 µM; activation: at the top concentration. The gist of the method:
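Reporter readout comes from luciferase under RARE control in C3RL4 cells; compound exposure lasts 6 hr at 37 C in 5% CO2, and luminescence is recorded following a 30 min room-temperature incubation with reagent.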
For `CC(=O)Nc1ccc(C)c(Cl)c1`, the “activation” value was 0.0636%.

As for `OCCN1CCN(CCO)CC1`, the “activation” value is -0.165% [at 94.8 µM].

Regarding `CC(C)C(=O)OCC(C)(C)C(O)C(C)C` (stereo unspecified), the “activation” value is 0.151% [at 94.8 µM]. Still for that read-out and setting: as for `CN(CC1(C)CCCO1)S(=O)(=O)c1ccc(Cl)c(S(N)(=O)=O)c1` (stereo unspecified), the figure is 2.03%.

In the case of `O=C(O)c1cccc(Cl)c1Cl`, the “activation” value is 1.89%. The same measure, in the same setting: in the case of `OC[C@H]1O[C@@H](O[C@H]2[C@H](O)[C@@H](O)[C@H](O)O[C@@H]2CO)[C@H](O)[C@@H](O)[C@H]1O` it was -4.05%; in that of `COC(C)CCO` (stereo unspecified), -1.01%. `O=C1C=CC(=O)O1`: the “activation” value is 0.186% [at 94.8 µM]. On the same count and under the same terms, as for `Oc1ccccc1F`, the figure is -0.924%. The same measure, in the same setting: in the case of `CC(C)CCCCCCc1ccc(OCCOCCO)cc1` it was -24.4% [at 94.8 µM]. On the same count and under the same terms, in the case of `CCC(=O)Nc1ccc(O)cc1` it was 1.62%.

Turning to `C/C(=N\O)[C@@H](C)NCC(C)(C)CN[C@H](C)/C(C)=N/O`, the “activation” value is -2.66%. Same read-out and setting: in the case of `O=C1Nc2ccc([N+](=O)[O-])cc2C1=O` it was -3.21%; in that of `O=S(=O)(O)C(F)(F)F`, 0.39%. Same read-out and setting: in the case of `OCc1ccccc1O` it was 1.36%; in that of `c1ccc(CN(CC2=NCCN2)c2ccccc2)cc1`, -4.28%. With `Cc1ncc(CO)c(CN)c1O`, the “activation” value is -1.15%. Take `COC(=O)C(C)O` (stereo unspecified): the “activation” value was 0.111% [at 94.8 µM].

Turning to `Cn1cnc2c(F)c(Nc3ccc(Br)cc3Cl)c(C(=O)NOCCO)cc21`, the “activation” value is 2.38%. In the case of `Cc1cn([C@@H]2O[C@H](CO)[C@@H](O)[C@@H]2F)c(=O)[nH]c1=O`, the “activation” value is -1.04%. In the case of `C=C(C)C(=O)OCCOP(=O)(O)O`, the “activation” value was -0.771% [at 94.8 µM]. Take `CCOc1ccc(NC(N)=O)cc1`: the “activation” value is 1.55%. Take `CCCCNCCCC`: the “activation” value is 0.52%. For the compound `FC(F)(F)c1ccccc1`, the “activation” value is -1.09%.

For `Nc1cccc(S(=O)(=O)O)c1`, the “activation” value was -0.956%.
